{"source": "PubChem BioAssay AID951", "about": "(NMMLSC, 2007)", "note": "About 140 (0.074%) of roughly 190,000 compounds were called active. The list comes from a sample in which actives are over-represented; it also holds similar structures and randomly drawn compounds. Unmarked numbers belong to inactive results. Rule as the data show it: active = inhibition above about 40%."}
{"target": "Bcl-2-like protein 10 (Homo sapiens) (UniProt Q9HD36)", "sequence (Q9HD36 whole entry, looked up)": "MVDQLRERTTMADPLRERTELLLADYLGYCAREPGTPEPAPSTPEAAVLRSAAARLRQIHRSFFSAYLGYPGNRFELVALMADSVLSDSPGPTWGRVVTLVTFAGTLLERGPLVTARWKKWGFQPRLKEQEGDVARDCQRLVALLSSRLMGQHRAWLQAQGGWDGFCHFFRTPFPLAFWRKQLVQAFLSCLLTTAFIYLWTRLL", "test": "Bcl-B and Bim peptide interaction disruptors – biochemical, multiplexed, human Bcl-2 family, primary screen (AID 951);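 also: 0% = tracer peptide without compound and 100% = reference inhibitor peptide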", "settings": "bead-based flow cytometry, Bim peptide-Bcl-B binding; at 10 µM; active compounds read high"}
{"smiles": "CC(=O)NS(=O)(=O)c1ccc(NC(=S)NC(=O)C(C)(C)C)cc1", "inhibition": "-4%"}
{"smiles": "Cc1cc(Cl)ccc1OCc1nc(-c2ccncc2)no1", "inhibition": "-5%"}
{"smiles": "CCOC(=O)C(C)Oc1cccc2c(=O)n(CC(=O)NCCc3ccc(OC)c(OC)c3)ccc12", "note": "(stereo not drawn)", "inhibition": "-3%"}
{"smiles": "OCCC1CN(Cc2cccn2-c2nccs2)CCN1CCc1ccccc1", "note": "(stereo not drawn)", "inhibition": "-1%"}
{"smiles": "NC(=O)C[n+]1cccc(C(N)=O)c1", "inhibition": "-1%"}
{"smiles": "N/C(=N/O)c1cccn1Cc1ccccc1[N+](=O)[O-]", "inhibition": "-4%"}
{"smiles": "Cc1ccc(C(=O)Nc2ccc(C)c(S(=O)(=O)N(C)C)c2)s1", "inhibition": "0%"}
{"smiles": "CC1CCCC(NC(=O)COC(=O)[C@@H]2CC(O)CN2S(=O)(=O)c2ccc3c(c2)OCCO3)C1C", "note": "(stereo partly drawn)", "inhibition": "-1%"}
{"smiles": "Cc1ccc(C(=O)N/C(=C/c2cccnc2)C(=O)O)cc1", "inhibition": "-7%"}
{"smiles": "Cc1ccn(-c2cccc(-n3ccc(C)n3)n2)n1", "inhibition": "0%"}
{"smiles": "O=C(N/N=C/c1cc2c(cc1Br)OCO2)C1COc2ccccc2O1", "note": "(stereo not drawn)", "inhibition": "1%"}
{"smiles": "Clc1ccc(CSc2nnc(/C=C/c3ccccc3)o2)c(Cl)c1", "inhibition": "-9%"}
{"smiles": "CCOc1cc(N2CCOCC2)c(OCC)cc1NC(=O)c1cc(C)nc2ccccc12", "inhibition": "-6%"}
{"smiles": "Cc1ccc(COc2ccc(C(=O)NN)cc2)cc1", "inhibition": "-3%"}
{"smiles": "CN1CCN(c2ccc(S(=O)(=O)N3CCCCC3)cc2NC(=O)Cc2ccccc2F)CC1", "inhibition": "-4%"}
{"smiles": "CCOC(=O)c1c(-c2cccc(N)c2)cn2ccccc12", "inhibition": "17%"}
{"smiles": "CC(=O)NS(=O)(=O)c1ccc(NC(=O)C2C3C=CC(C3)C2C(=O)O)cc1", "note": "(stereo not drawn)", "inhibition": "-5%"}
{"smiles": "CCOc1cc2[nH]c(=O)n(Cc3ccc(C(=O)NCCCN4CCCC4=O)cc3)c(=O)c2cc1OCC", "inhibition": "-6%"}
{"smiles": "CC(C)(C)NC(=O)NC(=O)CN1CCC(Cc2ccccc2)CC1", "inhibition": "-1%"}
{"smiles": "N#Cc1ccccc1NC(=O)COc1c(Br)cc(Br)c2cccnc12", "inhibition": "-7%"}
{"smiles": "Cc1cc(Cl)c(S(=O)(=O)NCC2CCCO2)cc1OCC(N)=O", "note": "(stereo not drawn)", "inhibition": "80% (active)"}
{"smiles": "Cc1ccc(S(=O)(=O)NNC(=O)Nc2cccc3ccccc23)cc1", "inhibition": "0%"}
{"smiles": "O=C(COc1ccccc1[N+](=O)[O-])NC1CC1", "inhibition": "-4%"}
{"smiles": "Cc1ccc(/C=N/NC(=O)CNC(=O)COc2ccccc2)o1", "inhibition": "-7%"}
{"smiles": "O=C(NC(=S)NC1CCSC1=O)c1ccccc1F", "note": "(stereo not drawn)", "inhibition": "-3%"}
{"smiles": "CC(NC(=O)COC(=O)c1ccc2c(c1)OCO2)c1ccccc1", "note": "(stereo not drawn)", "inhibition": "0%"}
{"smiles": "OCC1(Cc2ccccc2C(F)(F)F)CCN(Cc2cccc3cnccc23)CC1", "inhibition": "0%"}
{"smiles": "CC(O)C(NS(=O)(=O)c1ccc(Cl)cc1)C(=O)OCc1cc([N+](=O)[O-])cc2c1OCOC2", "note": "(stereo not drawn)", "inhibition": "0%"}
{"smiles": "COc1ccc(N2CCN(C(=O)CNS(=O)(=O)c3ccc(C)c(C)c3)CC2)cc1", "inhibition": "-2%"}
{"smiles": "Cc1cc(Cl)c(S(=O)(=O)Nc2ccc3c(c2)OCCO3)cc1OCC(N)=O", "inhibition": "-2%"}
{"smiles": "Cn1c(SCC(=O)NC2CCCCC2)nnc1-c1ccc(N)cc1", "inhibition": "-4%"}
{"smiles": "C[C@@H]1CC[C@]2(O[C@@H](CCO)C[C@H](O)[C@H]2O)O1", "inhibition": "-5%"}
{"smiles": "COc1ccc2c(c1)CC[C@@H]1[C@@H]2CC[C@]2(C)C(=O)CC[C@@H]12", "inhibition": "-3%"}
{"smiles": "CCc1nccn1S(=O)(=O)c1cccc([N+](=O)[O-])c1", "inhibition": "-2%"}
{"smiles": "COc1ccc(/C=C2\\SC(=S)N(CC(=O)NNC(=O)c3ccncc3)C2=O)cc1", "inhibition": "-1%"}
{"smiles": "CN1CCN(C(=O)CCc2ncc(C(F)(F)F)cc2Cl)CC1", "inhibition": "-8%"}
{"smiles": "C=CCn1c(SCC(N)=O)nnc1-c1cc2c(s1)CCC(CC)C2", "note": "(stereo not drawn)", "inhibition": "-12%"}
{"smiles": "Cc1cc(C)c2nc(-c3cccnc3)cc(C(=O)Nc3ccc(S(=O)(=O)Nc4onc(C)c4C)cc3)c2c1", "inhibition": "-1%"}
{"smiles": "CC(=O)c1c(N2CCN(c3ccc(F)cc3)CC2)nc(=S)n(-c2ccccc2)c1C", "inhibition": "-11%"}
{"smiles": "Cc1cccc(NC(=S)N(CCN(C)C)C(C)c2ccco2)c1", "note": "(stereo not drawn)", "inhibition": "0%"}
{"smiles": "CCN(C(=O)CSc1nc2ccccc2n1CC)C1CCS(=O)(=O)C1", "note": "(stereo not drawn)", "inhibition": "-1%"}
{"smiles": "O=C(CSc1nncn1-c1cccnc1)N1CCOCC1", "inhibition": "-6%"}
{"smiles": "COC(=O)c1onc(-c2c(OC)cc(OC)cc2OC)c1C(=O)OC", "inhibition": "-1%"}
{"smiles": "CC(=O)C1C(c2ccc(Cl)cc2)c2c(n[nH]c2C)CC1(C)O", "note": "(stereo not drawn)", "inhibition": "-4%"}
{"smiles": "COc1ccc(Cl)cc1N(CC(=O)N1CCCCC1)S(C)(=O)=O", "inhibition": "-5%"}
{"smiles": "Cc1ccc(Nc2nc(CSc3nnc(-c4ccncc4)n3-c3ccccc3C)cs2)cc1", "inhibition": "-11%"}
{"smiles": "CC(=O)Nc1cccc([N+](=O)[O-])c1", "inhibition": "-4%"}
{"smiles": "O=C(CCC(=O)c1cccs1)NC1CCCCCC1", "inhibition": "-1%"}
{"smiles": "NC(=O)c1ccccc1N=Cc1ccc2ccccc2c1", "inhibition": "-4%"}
{"smiles": "CSCc1cc(N(C)C)nc(SCc2ccc(Cl)cc2Cl)n1", "inhibition": "69% (active)"}
{"smiles": "CC1(C)CC(N(Cc2ccccc2)C(=O)Cc2ccccc2)CCO1", "note": "(stereo not drawn)", "inhibition": "-3%"}
{"smiles": "Cc1ccc(NC(=O)O/N=C/c2cccc([N+](=O)[O-])c2)cc1", "inhibition": "0%"}
{"smiles": "COc1cc(NC(=O)c2ccc3c(c2)OCO3)ccc1NC(=O)c1cccs1", "inhibition": "2%"}
{"smiles": "O=C(CC(NC(=O)c1ccccc1)c1ccccc1)Nc1ccc(F)c(F)c1", "note": "(stereo not drawn)", "inhibition": "-6%"}
{"smiles": "CCOc1cc(NC(=O)CCl)c(OCC)cc1NC(C)=O", "inhibition": "-4%"}
{"smiles": "COc1cccc(C2c3[nH]c4ccccc4c3CCN2Cc2cccc(C)n2)c1", "note": "(stereo not drawn)", "inhibition": "-3%"}
{"smiles": "CC(C)(C)C(=O)CSc1nc2ccccc2o1", "inhibition": "-4%"}
{"smiles": "CCOC(=O)c1sc2nc(C)nc(Nc3ccc(OC)c(OC)c3)c2c1C", "inhibition": "2%"}
{"smiles": "COc1ccc(Br)cc1C(=O)Nc1cccc(C)c1C", "inhibition": "-7%"}
{"smiles": "C=CCNC(=O)c1ccccc1NC(=O)c1ccc(Cl)c(S(=O)(=O)Nc2cccc(C)c2C)c1", "inhibition": "-5%"}
{"smiles": "CC(C)(C)C(=O)NC(NC(=S)Nc1ccc(S(N)(=O)=O)cc1)C(Cl)(Cl)Cl", "note": "(stereo not drawn)", "inhibition": "49% (active)"}
{"smiles": "COc1ccc(C(=O)Nc2sc(C)c(C)c2CN2CCOCC2)cc1", "inhibition": "-7%"}
{"smiles": "N#CCSc1nn(-c2ccc(F)cc2)c(=S)s1", "inhibition": "-7%"}
